Measurements reported in PubChem BioAssay AID488853 (National Center for Advancing Translational Sciences (NCATS), 2010).
Calls of active or inactive are those of the source. Calls follow the shape of the dose curve; as a rule, active = well fitted curve in the direction sought with a large enough effect; inconclusive = small, poorly fitted or top-dose-only effect, or another doubt; inactive = no such curve, though single readings can be large or run the other way.

These compounds were tested against Lysosomal acid glucosylceramidase (Homo sapiens) (UniProt P04062) (assay: qHTS Assay for Inhibitors and Activators of N370S glucocerebrosidase as a Potential Chaperone Treatment of Gaucher Disease: Activity in Non-Mutant Spleen Using Alternate Substrate Confirmation for Probe SAR). Conditions: human spleen homogenate, resorufin-glucoside fluorescence, 40 min; series mostly up to 57.5 µM.
Excerpt: NIH Chemical Genomics Center [NCGC] NIH Molecular Libraries Probe Production Centers Network [MLPCN] MLPCN Grant: MH086442-01 Assay Submitter (PI): Wei Zheng Glucocerebrosidase (GC) catalyzes the hydrolysis of beta-glucocerebroside to glucose and ceramide in lysosomes. Mutations in the glucocerebrosidase gene result in Gaucher disease, an autosomal recessive lysosomal storage disorder. Many of the mutations encountered in patients with Gaucher disease are missense alterations that may cause misfolding, decreased stability and/or mistrafficking of this lysosomal protein. […] These inhibitors include iminosugar analogs and three non-iminosugar inhibitors identified from a previous HTS of 62,000 compounds with the wild type recombinant enzyme. However, the enhancement of enzyme activity by the chaperone action of an enzyme inhibitor must be balanced against the direct inhibition of the enzyme. An enzyme activator could also function as a chaperone by binding to the enzyme and helping to correct its misfolding and mistrafficking. While activators for GC have not yet been identified, they may have better therapeutic potential than inhibitors. Therefore the discovery and development of chemical activators may provide a new strategy for the chaperone therapy. We have optimized a new assay using N370S mutant GC derived from the spleen of a Gaucher patient. […] In addition, the MLPCN compound library has expanded, which increases the chance of finding new and better probes. This confirmation assay tests for compound activity in spleen homogenate containing wildtype enzyme using an alternate resorufin-based substrate.
NCGC Assay Protocol Summary: This is a fluorogenic enzyme assay with resorufin-beta-D-glucopyranoside as the substrate and wildtype glucocerebrosidase from human spleen homogenate as the enzyme preparation. Upon the hydrolysis of this fluorogenic substrate, the resulting product, […] which can be detected by a standard fluorescence plate reader. Data were normalized to the controls for basal activity (without enzyme) and 100% activity (with enzyme). The AC50 values were determined from concentration-response data modeled with the standard Hill equation. Assay buffer: 50 mM citric acid (titrated with potassium phosphate to pH 5.0), 100 mM potassium chloride, 10 mM sodium chloride, 1 mM magnesium chloride, 0.01% Tween-20. 1536-well assay protocol: (1) Add 2 ul/well of spleen homogenate (27 ug final) (2) Add 23 nL compounds in DMSO solution. The final titration was 0.5 nM to 58 uM. (3) Add 2 ul of substrate (1 mM final) (4) Incubate at 37C for 40 min. (5) Add 2 ul stop solution (1M NaOH and 1M Glycine mixture, pH 10) (6) Detect the assay plate in a ViewLux plate reader (PerkinElmer) with Ex=365 nm and Em=440nm. Keywords: Glucocerebrosidase, beta-glucosidase, Gaucher Disease, pharmacological chaperone, chaperone therapy, high throughput screening, glucocerebrosidase inhibitor, MLSMR, MLSCN, NIH Roadmap, qHTS and NCGC

Sequence of Lysosomal acid glucosylceramidase (Homo sapiens) (P04062 whole entry, looked up): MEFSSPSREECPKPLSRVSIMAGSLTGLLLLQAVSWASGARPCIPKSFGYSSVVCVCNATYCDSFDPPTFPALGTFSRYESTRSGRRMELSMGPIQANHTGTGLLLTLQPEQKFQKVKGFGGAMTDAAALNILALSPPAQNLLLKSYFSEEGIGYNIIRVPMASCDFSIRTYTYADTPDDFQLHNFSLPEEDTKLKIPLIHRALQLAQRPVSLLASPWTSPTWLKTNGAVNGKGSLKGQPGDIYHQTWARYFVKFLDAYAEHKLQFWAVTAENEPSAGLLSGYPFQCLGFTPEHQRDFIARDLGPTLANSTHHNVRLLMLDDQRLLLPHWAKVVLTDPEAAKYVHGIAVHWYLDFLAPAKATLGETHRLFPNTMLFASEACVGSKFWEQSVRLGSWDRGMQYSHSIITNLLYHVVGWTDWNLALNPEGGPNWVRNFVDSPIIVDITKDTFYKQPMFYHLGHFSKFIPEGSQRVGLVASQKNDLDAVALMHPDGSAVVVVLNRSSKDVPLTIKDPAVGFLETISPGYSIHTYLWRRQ

outcome, inactive:
Cc1cc(C)n2ncc(C(=O)Nc3cccc(C#N)c3)c2n1
Cc1cccc(NC(=O)c2cnn3c(C)cc(C)nc23)c1
CCc1ccc(NC(=O)c2cnn3c(C)cc(C)nc23)cc1
Cc1cc(C)n2ncc(C(=O)Nc3ccc(S(C)(=O)=O)cc3)c2n1
Cc1cc(C)n2ncc(C(=O)Nc3ccc(C(C)(C)C)cc3)c2n1
Cc1cc(C)n2ncc(C(=O)Nc3cccc(C(F)(F)F)c3)c2n1
Cc1cc(C)n2ncc(C(=O)N3CCCC3)c2n1
Cc1cc(C)n2ncc(C(=O)NC3CCCCC3)c2n1
Cc1cc(C)n2ncc(C(=O)Nc3ccccc3C)c2n1
CC(=O)c1cccc(NC(=O)c2cnn3c(C)cc(C)nc23)c1
Cc1cc(C)n2ncc(C(=O)NC(C)C)c2n1
Cc1cc(C)n2ncc(C(=O)Nc3ccc(C#N)cc3)c2n1
COc1ccc(NC(=O)c2cnn3c(C)cc(C)nc23)cc1Cl
CC(=O)Nc1ccccc1NC(=O)c1cnn2c(C)cc(C)nc12
COc1ccc(NC(=O)c2cnn3c(C)cc(C)nc23)cc1F
Cc1cc(C)n2ncc(C(=O)Nc3ccc(C(F)(F)F)cc3)c2n1
C#Cc1ccc(NC(=O)c2cnn3c(C)cc(C)nc23)cc1
Cc1cc(C)n2ncc(C(=O)Nc3ccc4c(c3)OCO4)c2n1
Cc1cc(C)n2ncc(C(=O)NCC(C)C)c2n1
Cc1cc(C)n2ncc(C(=O)Nc3ccccc3)c2n1
COc1ccc(NC(=O)c2cnn3c(C)cc(C)nc23)cc1OC
Cc1cc(C)n2ncc(C(=O)Nc3ccc4c(c3)OCCO4)c2n1
Cc1cc(C)n2ncc(C(=O)Nc3ccc(C)c(C)c3)c2n1
Cc1cc(C)n2ncc(C(=O)Nc3ccc(Br)cc3)c2n1
Cc1cc(C)n2ncc(C(=O)NCc3ccco3)c2n1
COc1ccc(NC(=O)c2cnn3c(C)cc(C)nc23)cc1
CNC(=O)c1cnn2c(C)cc(C)nc12
Cc1cc(C)n2ncc(C(=O)NC3CCC(C(C)(C)C)CC3)c2n1 (configuration not stated)
Cc1cc(C)n2ncc(C(=O)Nc3ccc4c(c3)CCC4)c2n1
COc1cc(NC(=O)c2cnn3c(C)cc(C)nc23)cc(OC)c1OC
CC(=O)Nc1ccc(NC(=O)c2cnn3c(C)cc(C)nc23)cc1
O=C(Nc1cnn(Cc2ccc(F)cc2)c1)c1cnn2c(C(F)F)cc(-c3ccccc3)nc12
Cc1ccc(NC(=O)c2cnn3c(C)cc(C)nc23)cc1
Cc1ccc(NC(=O)c2cnn3c(C)cc(C)nc23)c(C)c1
Cc1cc(C)n2ncc(C(=O)NCc3ccccc3)c2n1
Cc1cc(C)n2ncc(C(=O)Nc3ccncc3)c2n1
CC(=O)c1ccc(NC(=O)c2cnn3c(C)cc(C)nc23)cc1
